Where “and” joins values, the source holds several entries; their conditions need not be identical. Equal values may be shown once. Records with an inconclusive call do not appear. Values without a mark were called inactive. Calls of active or inactive are those of the source. Calls follow the shape of the dose curve; as a rule, active = well fitted curve in the direction sought with a large enough effect; inconclusive = small, poorly fitted or top-dose-only effect, or another doubt; inactive = no such curve, though single readings can be large; an effect the other way counts as inactive or inconclusive.
test: Quantitative highthroughput screen to assess conditional lethalithy of NOMO1 cells grown in RPMI1640 with untreated serum (RPMI+s) (AID 1963876); conditions: NOMO1 AML cells in RPMI+serum, CellTiter-Glo viability, 48 h; series mostly up to 45.8 µM; viability: at the top concentration; also: nearly all actives have a fitted effect of over 35% in size; also: potency is read from the fitted curve at half-maximal effect;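 as to viability: 100% = DMSO wells and 0% = empty wells without cells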
How it was run: (§1)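 Each medium arm—HPLM with 10% dialyzed FBS, or RPMI1640 with 5 mM glucose and 10% untreated or dialyzed FBS—was screened against an 11-point, 3-fold compound titration for 48 h at 37 °C, with CellTiter-Glo luminescence as endpoint.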

Structure (SMILES) | viability [%] | Potency
C[C@](O)(COc1ccc(C#N)cc1)C(=O)Nc1ccc(C#N)c(C(F)(F)F)c1 | 88.2 | 
O=C(O)CNC(=O)c1c(O)c2ccccc2n(Cc2ccccc2)c1=O | 102 | 
C=C(C)[C@H]1Cc2c(ccc3c2O[C@@H]2COc4cc(OC)c(OC)cc4[C@@H]2C3=O)O1 |  | 5.26 µM (active)
O=C(Oc1ccc([N+](=O)[O-])cc1)N1CCC(C(O)(c2ccc3c(c2)OCO3)c2ccc3c(c2)OCO3)CC1 | 101 | 
Cc1cccc(C)c1NC(=O)CN1CCCC1=O | 100 | 
CCNC(=O)CC1N=C(c2ccc(Cl)cc2)c2cc(OC)ccc2-n2c(C)nnc21 (configuration not stated) | 86.7 | 

test: Quantitative highthroughput screen to assess conditional lethalithy of NOMO1 cells grown in RPMI1640 with dialyzed fetal bovine serum (RPMI+ds) (AID 1963877); conditions: NOMO1 in RPMI+dialyzed FBS viability, ATP luminescence, 48 h; series mostly up to 45.8 µM; viability: at the top concentration;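 also: 100% = DMSO control wells and 0% = empty wells; nearly all actives have a fitted effect of over 30% in size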
How it was run: as §1

Structure (SMILES) | viability [%]
O=C(O)CNC(=O)c1c(O)c2ccccc2n(Cc2ccccc2)c1=O | 87.8
O=C(Oc1ccc([N+](=O)[O-])cc1)N1CCC(C(O)(c2ccc3c(c2)OCO3)c2ccc3c(c2)OCO3)CC1 | 87.7
CC(=O)Nc1ccc(OC[C@](C)(O)C(=O)Nc2ccc([N+](=O)[O-])c(C(F)(F)F)c2)cc1 | 90.7

test: Quantitative highthroughput screen to assess conditional lethalithy of P12 Ichikawa cells grown in Human Plasma-Like Medium with dialyzed fetal bovine serum (HPLM+ds) (AID 1963879); conditions: ATP luminescence, 48 h; Potency: viability; series mostly up to 45.8 µM; viability: at the top concentration; also: nearly all actives have a fitted effect of over 35% in size; also: potency is read from the fitted curve at half-maximal effect
How it was run: as §1

Structure (SMILES) | viability [%] | Potency
C[C@](O)(COc1ccc(C#N)cc1)C(=O)Nc1ccc(C#N)c(C(F)(F)F)c1 | 103 | 
N[C@@H](Cc1ccc(N(CCCl)CCCl)cc1)C(=O)O |  | 10.5 µM (active)
C=C(C)[C@H]1Cc2c(ccc3c2O[C@@H]2COc4cc(OC)c(OC)cc4[C@@H]2C3=O)O1 |  | 3.72 µM (active)
O=C(Oc1ccc([N+](=O)[O-])cc1)N1CCC(C(O)(c2ccc3c(c2)OCO3)c2ccc3c(c2)OCO3)CC1 |  | 14.8 µM (active)

test: Quantitative highthroughput screen to assess conditional lethalithy of P12 Ichikawa cells grown in RPMI1640 with dialyzed fetal bovine serum (RPMI+ds) (AID 1963880); conditions: ATP luminescence, 48 h; Potency: P12-Ichikawa viability; series mostly up to 45.8 µM; viability: at the top concentration; also: nearly all actives have a fitted effect of over 35% in size; also: potency is read from the fitted curve at half-maximal effect;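 as to viability: 100% = DMSO wells and 0% = empty wells on each plate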
How it was run: as §1

Structure (SMILES) | viability [%] | Potency
C[C@](O)(COc1ccc(C#N)cc1)C(=O)Nc1ccc(C#N)c(C(F)(F)F)c1 | 86 | 
N[C@@H](Cc1ccc(N(CCCl)CCCl)cc1)C(=O)O |  | 5.9 µM (active)
C=C(C)[C@H]1Cc2c(ccc3c2O[C@@H]2COc4cc(OC)c(OC)cc4[C@@H]2C3=O)O1 |  | 4.69 µM (active)

test: Quantitative highthroughput screen to assess conditional lethalithy of P12 Ichikawa cells grown in RPMI1640 with untreated serum (RPMI+s) (AID 1963881); conditions: ATP luminescence, 48 h; Potency: viability; series mostly up to 45.8 µM; viability: at the top concentration; also: nearly all actives have a fitted effect of over 35% in size; also: potency is read from the fitted curve at half-maximal effect;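 as to viability: 100% = DMSO wells and 0% = empty wells without cells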
How it was run: as §1

Structure (SMILES) | viability [%] | Potency
O=C(O)CNC(=O)c1c(O)c2ccccc2n(Cc2ccccc2)c1=O | 100 | 
N[C@@H](Cc1ccc(N(CCCl)CCCl)cc1)C(=O)O |  | 4.69 µM (active)
O=C(Oc1ccc([N+](=O)[O-])cc1)N1CCC(C(O)(c2ccc3c(c2)OCO3)c2ccc3c(c2)OCO3)CC1 | 104 | 
Cc1cccc(C)c1NC(=O)CN1CCCC1=O | 95.3 | 

test: Quantitative highthroughput screen to assess conditional lethalithy of SEM cells grown in Human Plasma-Like Medium with dialyzed fetal bovine serum (HPLM+ds) (AID 1963882); conditions: SEM B-ALL cells in HPLM+ds, CellTiter-Glo viability, 48 h; series mostly up to 45.8 µM; viability: at the top concentration; also: nearly all actives have a fitted effect of over 35% in size; also: potency is read from the fitted curve at half-maximal effect
How it was run: as §1

Structure (SMILES) | viability [%] | Potency
O=C(O)CNC(=O)c1c(O)c2ccccc2n(Cc2ccccc2)c1=O | 101 | 
N[C@@H](Cc1ccc(N(CCCl)CCCl)cc1)C(=O)O |  | 4.18 µM (active)
C=C(C)[C@H]1Cc2c(ccc3c2O[C@@H]2COc4cc(OC)c(OC)cc4[C@@H]2C3=O)O1 |  | 5.26 µM (active)
O=C(Oc1ccc([N+](=O)[O-])cc1)N1CCC(C(O)(c2ccc3c(c2)OCO3)c2ccc3c(c2)OCO3)CC1 | 99.5 | 
Cc1cccc(C)c1NC(=O)CN1CCCC1=O | 91.2 | 
CC(=O)Nc1ccc(OC[C@](C)(O)C(=O)Nc2ccc([N+](=O)[O-])c(C(F)(F)F)c2)cc1 | 65.7 | 

test: Quantitative highthroughput screen to assess conditional lethalithy of SEM cells grown in RPMI1640 with unreated serum (RPMI+s) (AID 1963883); conditions: SEM B-ALL cells, CellTiter-Glo viability, 48 h; series mostly up to 45.8 µM; viability: at the top concentration; also: nearly all actives have a fitted effect of over 35% in size; also: potency is read from the fitted curve at half-maximal effect;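 as to viability: 100% = DMSO wells and 0% = empty wells without cells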
How it was run: as §1

Structure (SMILES) | Potency | viability [%]
N[C@@H](Cc1ccc(N(CCCl)CCCl)cc1)C(=O)O | 2.64 µM (active) | 
O=C(Oc1ccc([N+](=O)[O-])cc1)N1CCC(C(O)(c2ccc3c(c2)OCO3)c2ccc3c(c2)OCO3)CC1 |  | 99.3
CCN1CCN(C(=O)Cc2ccc(Nc3ncc(F)c(Nc4ccc(C(=O)Nc5ccccc5Cl)cc4)n3)cc2)CC1 | 5.9 µM (active) | 
Cc1cccc(C)c1NC(=O)CN1CCCC1=O |  | 85.2

test: Cellular viability qHTS for adrenocortical cancer (ACC) cell line SW-13 (AID 1963989); conditions: SW-13 ACC cells viability, CellTiter-Glo, 48 h; activity (max response): active compounds read low; also: nearly all actives have a fitted effect of over 65% in size; also: potency is read from the fitted curve at half-maximal effect;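 as to activity (max response): cells grown in serum-free medium with ITS supplement; % is scaled to controls: 0 for no effect and ±100 for the full control effect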
How it was run: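 SW-13 cells in ITS-supplemented serum-free DMEM were plated overnight, then exposed for 48 h at 37C to compound titrations (up to 46 uM final). Viability was read by CellTiter-Glo luminescence; four-parameter logistic fits gave IC50 and efficacy.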

Structure (SMILES) | Potency | activity (max response)
Cc1ccc([N+](=O)[O-])[c]2c1[O][Hg]2 | 0.231 µM (active) | 
COc1cc(C[C@@H](C)N)c(OC)cc1Br |  | -7.05%
C[C@](O)(COc1ccc(C#N)cc1)C(=O)Nc1ccc(C#N)c(C(F)(F)F)c1 | 22.4 µM (active) | 
CS(=O)(=O)c1ccc(C(=O)C2C(=O)CCCC2=O)c([N+](=O)[O-])c1 |  | -0.0273%
C=CCC1(C(C)CC)C(=O)NC(=O)NC1=O (configuration not stated) |  | 0.393%
CN1C2CCC(C)(C)C1CC(OC(=O)C(O)(c1cccs1)c1cccs1)C2 (configuration not stated) |  | -3.56%
C=CCC1([C@H](C)CCC)C(=O)NC(=O)NC1=O |  | -3.9%
O=C(O)CNC(=O)c1c(O)c2ccccc2n(Cc2ccccc2)c1=O |  | 3.51%
O=C(O)CNC(=O)C1C(=O)N(C2CCCCC2)C(=O)N(C2CCCCC2)C1=O |  | -10.4%
C[C@]12CC[C@H]3[C@@H](CCC4=CC(=O)CC[C@@H]43)[C@@H]1CC[C@@H]2O |  | 5.27%
CCCCCCCCCC(CC)c1ccc(S(=O)(=O)O)cc1 (configuration not stated) | 31.6 µM (active) | 
N[C@@H](Cc1ccc(N(CCCl)CCCl)cc1)C(=O)O |  | -19.4%
CC(=O)[C@H]1CC[C@H]2[C@@H]3CC[C@H]4C[C@](C)(O)CC[C@]4(C)[C@H]3CC[C@]12C |  | 7.79%
NCCc1ccc(O)cc1 |  | 4.68%
CC1(C)CC[C@]2(NC(=O)C(C)(F)F)CC[C@]3(C)[C@H](C(=O)C=C4[C@@]5(C)C=C(C#N)C(=O)C(C)(C)[C@@H]5CC[C@]43C)[C@@H]2C1 | 4.47 µM (active) | 
OCCCBr |  | 0.205%
C[N+]1(CCC(C(N)=O)(c2ccccc2)c2ccccc2)CCCCC1 |  | 8.34%
CC(=O)OCC1=C(C(=O)O)N2C(=O)[C@@H](N)[C@H]2SC1 |  | 5.22%
O=C(O)COc1nc(Cl)c(Cl)cc1Cl |  | 12.3%

Structure (SMILES) | Potency | activity (max response)
CCN(CC)C(=O)N[C@@H]1C=C2c3cccc4[nH]cc(c34)C[C@@H]2N(C)C1 |  | 5.3%
O=C(Oc1ccc([N+](=O)[O-])cc1)N1CCC(C(O)(c2ccc3c(c2)OCO3)c2ccc3c(c2)OCO3)CC1 |  | 5.03%
CC[C@H]1C[C@H]2[C@@H]3CCC4=CC(=O)CC[C@@H]4[C@H]3CC[C@]2(C)[C@H]1O |  | -16.6%
Cc1ccc(S(=O)(=O)N[C@@H](CCCCN)C(=O)CCl)cc1 |  | 15.2%
CCOP(=S)(OCC)O/N=C(\C#N)c1ccccc1 |  | 0.816%
Cc1cccc(C)c1NC(=O)CN1CCCC1=O |  | -5.06% and 4.95%
COP(=S)(OC)Oc1ccc(S(N)(=O)=O)cc1 |  | 5.57%
C[C@]12CCC(=O)C=C1CC[C@@H]1[C@@H]2CC[C@]2(C)C(=O)CC[C@@H]12 |  | -7.18%
CO[C@]12CC[C@@]3(C[C@@H]1[C@](C)(O)C(C)(C)C)[C@@H]1Cc4ccc(O)c5c4[C@@]3(CCN1CC1CC1)[C@H]2O5 | 6.31 µM (active) | 
Cc1c(N)nc([C@H](CC(N)=O)NC[C@@H](N)C(N)=O)nc1C(=O)N[C@H](C(=O)N[C@@H](C)[C@H](O)[C@@H](C)C(=O)N[C@@H](C(=O)NCCc1nc(-c2nc(C(=O)NCCC[S+](C)C)cs2)cs1)[C@@H](C)O)C(O[C@H]1O[C@H](CO)[C@H](O)[C@@H](O)[C@H]1O[C@H]1O[C@H](CO)[C@@H](O)[C@H](OC(N)=O)[C@@H]1O)c1cnc[nH]1 (some centres not stated) |  | -30.2%
CC(=O)Nc1ccc(OC[C@](C)(O)C(=O)Nc2ccc([N+](=O)[O-])c(C(F)(F)F)c2)cc1 |  | 0.634%
CCNC(=O)CC1N=C(c2ccc(Cl)cc2)c2cc(OC)ccc2-n2c(C)nnc21 (configuration not stated) |  | -19.5%
COc1nn(CSP(=S)(OC)OC)c(=O)s1 | 31.6 µM (active) | 
CCCC(C)C1(CC)C(=O)N=C(S)NC1=O (configuration not stated) |  | -0.902%
COc1cccc2c1C(=O)c1c(O)c3c(c(O)c1C2=O)C[C@@](O)(C(=O)CO)CC3OC1CC(N2CCOC(OC)C2)C(O)C(C)O1 (some centres not stated) | 0.1 µM (active) | 
Nc1ccc(Cl)cc1C(=O)c1ccccc1F |  | -12.6%
CCOP(=S)(OCC)Oc1ccc2c(C)c(Cl)c(=O)oc2c1 |  | 7.58%
NC(=O)CS(=O)C(c1ccccc1)c1ccccc1 (configuration not stated) |  | 12.6%
